Arbovirus inh = antivirals against arbovirus infection; arbovirus infection cell-based antiviral screen; inhibition, % at 10 µM; 0.37% of 200,000 active; AID 1251; in the data active = inhibition above about 30%
HSV augment = increases HSV replication in cells | maximum fold increase | HSV replication augmentation in cells, fold increase | 0.005% of 220,000 active; in the data active = maximum fold increase above about 1.5; inconclusive = no clear call, values can overlap the other calls; tested in PC3 cells
KCC2 mod = modulators of human KCC2 chloride dependent transport; Q9H2X9; KCC2 cells, thallium flux FluoZin-2 fluorescence; B-score of Tl+ flux slope (higher = more flux/activation; lower = inhibition) at 10 µM; 2.2% of 190,000 active; AID 1456;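 active = thallium flux slope and its plate-corrected score both differing from the plate sample mean at a set confidence after two filtering rounds, in either direction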;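 note: slope of fluorescence scaled to starting intensity during 10 to 20 s after thallium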
Target sequence (Q9H2X9 whole entry, looked up): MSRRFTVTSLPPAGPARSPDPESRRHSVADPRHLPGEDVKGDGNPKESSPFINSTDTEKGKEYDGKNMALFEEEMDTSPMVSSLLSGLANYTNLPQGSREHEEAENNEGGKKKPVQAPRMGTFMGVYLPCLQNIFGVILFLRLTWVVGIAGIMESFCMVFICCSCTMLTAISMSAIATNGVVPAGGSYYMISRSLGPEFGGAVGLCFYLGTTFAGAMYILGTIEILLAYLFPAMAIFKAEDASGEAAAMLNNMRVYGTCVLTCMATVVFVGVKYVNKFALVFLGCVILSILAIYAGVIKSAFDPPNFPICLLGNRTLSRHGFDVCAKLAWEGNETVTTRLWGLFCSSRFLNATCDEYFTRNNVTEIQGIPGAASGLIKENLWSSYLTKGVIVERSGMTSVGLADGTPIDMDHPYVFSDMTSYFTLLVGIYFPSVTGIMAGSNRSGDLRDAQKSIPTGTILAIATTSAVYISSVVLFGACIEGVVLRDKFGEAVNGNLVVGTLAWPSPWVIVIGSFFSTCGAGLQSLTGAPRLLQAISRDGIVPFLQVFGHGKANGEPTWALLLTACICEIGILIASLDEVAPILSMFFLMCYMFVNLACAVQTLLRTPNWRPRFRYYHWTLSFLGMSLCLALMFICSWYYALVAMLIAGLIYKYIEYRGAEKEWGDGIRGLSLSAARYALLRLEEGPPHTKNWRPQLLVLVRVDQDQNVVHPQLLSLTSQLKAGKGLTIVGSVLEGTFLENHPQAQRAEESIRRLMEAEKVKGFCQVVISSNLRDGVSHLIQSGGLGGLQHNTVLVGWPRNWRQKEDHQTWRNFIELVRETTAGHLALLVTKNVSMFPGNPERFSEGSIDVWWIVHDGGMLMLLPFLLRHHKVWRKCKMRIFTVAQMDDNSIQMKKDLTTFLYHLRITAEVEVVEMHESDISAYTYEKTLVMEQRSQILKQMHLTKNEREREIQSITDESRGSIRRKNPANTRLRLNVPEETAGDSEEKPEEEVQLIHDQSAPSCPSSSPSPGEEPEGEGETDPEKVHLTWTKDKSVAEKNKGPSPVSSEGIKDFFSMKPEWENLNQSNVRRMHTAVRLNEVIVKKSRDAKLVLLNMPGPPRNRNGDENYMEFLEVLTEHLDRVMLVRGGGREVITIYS
ROMK primary = human ROMK K+ channel modulation, primary screen; Tet-inducible ROMK, thallium flux fluorescence; actives lie on both sides; 2% of 130,000 active; P48048; B-score at 10 µM;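 active = signal ratio slope over the read window, or its plate-corrected B-score, at least 3 SD from the plate mean, either direction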;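 note: B-score of the F/F0 ratio slope over 7 to 12 s after thallium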
Measles CPE = protection of cells from measles virus; Measles virus-infected cells, CPE protection, absorbance; protection (pct of control), % at 4 µM; 1.5% of 140,000 active; AID 841; in the data active = protection mostly above about 24%, no sharp cut-off; inactive = mostly below about 26%
KCC2 sec1 = KCC2 (human) modulation, secondary assay; shares compounds with KCC2 mod; HEK293-KCC2, thallium flux, FluoZin2 fluorescence; stronger effect = higher value; normalised thallium flux (F/F0 slope) at 10 µM; 15% of 3,700 active;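 active = thallium flux slope above the same plate's solvent-only control mean plus 3 SD; inconclusive = the two replicate wells disagree; inactive = no significant difference from solvent-only control wells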
KCC2 bumet counter = thallium flux despite bumetanide block in KCC2 cells, secondary assay 3; shares compounds with KCC2 mod; HEK293-KCC2 + bumetanide/ouabain, thallium flux FluoZin2; stronger effect = higher value; normalized thallium flux at 10 µM; 49% of 3,700 active; AID 1714;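 active = thallium entry rate above the same plate's blocked-transporter control wells by more than 3 SD; inconclusive = the two repeat wells disagree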;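 note: raw slope of fluorescence over initial fluorescence between 10 and 20 s after thallium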
KCC2 sec2 = KCC2 (human) modulation, second secondary assay. 23% of 3,700 active. shares compounds with KCC2 mod. normalized thallium flux at 10 µM. HEK293-KCC2, thallium flux FluoZin2 fluorescence; actives lie on both sides; F/F0 rise rate, 10–20 s post-thallium;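 active = thallium flux slope more than 3 SD above or below the plate's solvent-only control mean, mostly below; inconclusive = the two repeat wells disagreed; inactive = no significant shift from solvent-only controls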;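 note: raw slope with 0.1% DMSO as baseline and bumetanide as block control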
HEK counter1 = counter-screen for KCC2 modulators: effect in parental HEK293 cells; 46% of 3,700 active; thallium flux rate (normalised fluorescence) at 10 µM; thallium flux FluoZin2, ouabain; baseline-ratio fluorescence slope, 10–20 s after thallium; AID 1716; shares compounds with KCC2 mod;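 active = thallium flux rate significantly above the same plate's solvent-only control wells, beyond their mean plus 3 SD; inconclusive = the two replicate wells gave conflicting results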
KCC2 ouabain = confirmation of human KCC2 modulators with ouabain; shares compounds with KCC2 mod; HEK293-KCC2, thallium flux FluoZin2 fluorescence; bidirectional: low = inhibitor, high = activator; raw Tl+ flux slope (below DMSO = inhibition, above = activation) at 10 µM; 48% of 3,700 active;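 active = thallium flux slope beyond 3 SD from same-plate DMSO control mean in most replicates, usually higher, sometimes lower; inconclusive = repeat tests gave conflicting results; inactive = no significant difference from controls in most replicates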;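 note: slope of initial-normalized fluorescence between seconds 10 and 20 after thallium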
HEK293 Tl flux2 = acts in parental HEK cells, second KCC2 counter-screen; shares compounds with KCC2 mod; HEK293 parental, thallium flux FluoZin-2 fluorescence slope; thallium flux slope at 10 µM; 33% of 3,700 active;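 active = thallium flux slope above the same plate's solvent-control mean plus 3 SD in both duplicate wells; inconclusive = duplicate wells that disagreed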;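 note: run without ouabain in cells lacking the KCC2 cotransporter; slope of fluorescence scaled to its starting value between 10 and 20 s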
Starred values were filed as active, the others as inactive; i = inactive; ? = inconclusive; / = no result shown. A selection: hits, their analogues and other compounds. The true share with any hit is near 4%.

SMILES	Arbovirus inh	HSV augment	KCC2 mod	ROMK primary	Measles CPE	KCC2 sec1	KCC2 bumet counter	KCC2 sec2	HEK counter1	KCC2 ouabain	HEK293 Tl flux2
Cc1cccc(Nc2nnc(SCC(=O)Nc3ncc(C(F)(F)F)cc3Cl)s2)c1C	6	i	-3.6*	/	8	0.0059	0.0052	0.024*	0.0067	?	0.01
CC/C(=N\NC(=S)Nc1cccc(C)c1)c1ccccc1	1	i	34*	0.19	/	0.021*	0.1*	0.038	?	0.067*	0.028*
COc1ccc(S(=O)(=O)N(CCC(=O)O)Cc2ccccc2)cc1	2	i	-3.7*	0.39	/	0.0075	0.0047	0.022*	0.0073	0.015*	0.01
COc1ccc2c(c1)C(=O)N(c1ccccc1C)C(=O)C2(C)C	1	i	-0.28	0.071	/	/	/	/	/	/	/
Fc1ccc(NC(=S)Nc2ccc(F)c(Cl)c2)cc1Cl	-26	i	-4.3*	-1.5	16	0.006	0.0035	?	0.0059*	0.013*	?
COc1ccc(/C=C2\CCc3ccccc3C2=O)cc1CN1CCOCC1	/	i	-5*	/	/	?	?	0.023*	0.0072	?	0.01
COC(=O)c1ccccc1NC(=S)NC(=O)c1ccccc1C	9	/	4.7*	-1.3	17	0.01	0.04*	0.03	0.013*	?	?
O=C(CS(=O)(=O)c1ccc2ccccc2c1)N1CCCCCC1	13	/	-0.054	/	/	/	/	/	/	/	/
O=C(CSc1nc(-c2ccc(F)cc2)cs1)N1CCN(C(=O)c2ccco2)CC1	4	i	-3.1*	/	15	0.0074	0.0061	0.029	0.0061	0.015*	0.009
Nc1nc(SCC(=O)N2CCCC2)[nH]c(=O)c1NC(=O)c1cccs1	/	i	0.47	/	/	/	/	/	/	/	/
Cc1ccc(NC(=S)N/N=C2/CCCCc3ccccc32)cc1	/	i	33*	/	/	0.0073	0.04*	?	0.033*	0.033*	0.031*
CCOC(=O)c1cccc(C(=O)Nc2nc3ccc(OC)cc3s2)n1	-1	i	91*	-0.33	/	0.027*	0.079*	?	0.041*	0.041*	0.039*
CCSC1=C(C#N)C2(CCCCC2)C(C#N)=C(N)N1	1	i	-4.1*	/	7	0.0074	0.0054	0.03	?	0.019	0.0093
COc1cc(F)c(C(=O)NC(C)(C)CO)cc1OC	/	i	/	/	/	/	/	/	/	/	/
O=C(NC1CCCC1)C(c1ccccn1)N(C(=O)c1csnn1)C1CCCCC1 (stereo unspecified)	-7	i	-0.4	/	3	/	/	/	/	/	/
Cc1ccc(-c2[nH][nH]c(=O)c(=O)c2N=Nc2ccccc2)cc1	/	i	0.38	0.23	/	/	/	/	/	/	/
O=C(NC(=S)Nc1ccccc1C(F)(F)F)c1ccccc1F	-1	i	99*	/	/	0.0074	0.087*	0.052*	0.055*	0.067*	0.052*
Cc1ccc(-n2nc(C(=O)O)cc2-c2ccc(Cl)cc2)cc1	-10	i	-3.7*	0.16	/	0.0093	0.0066	0.036	0.0039	0.017*	0.011
O=[N+]([O-])c1ccc(O)c(/C=N/n2cnc3ccccc32)c1	-4	i	-4.5*	/	3	0.0055	0.0049	0.021*	0.0061*	0.013*	?
CSc1nnc(CCCCCCCCc2nnc(SC)o2)o1	/	i	/	/	/	/	/	/	/	/	/
N#CC1=C(N)NC(SCC(=O)c2ccc(Br)cc2)=C(C#N)C12CCCCC2	-32	i	-2.8	-0.85	14	/	/	/	/	/	/
CC(=O)c1ccc(NS(=O)(=O)c2ccc(C)cc2)cc1	3	i	-0.28	-0.055	7	/	/	/	/	/	/
COC(=O)c1ccc(Cn2c(O)c(N=NC(N)=S)c3ccccc32)o1	/	i	7.1*	1.1	/	?	0.03*	0.035	0.016*	0.027	?
COc1ccccc1N(CC(=O)N(c1ccccc1)C(C)C)S(=O)(=O)c1cccs1	8	i	-0.98	-2.3	/	/	/	/	/	/	/
COc1ccc(C(=O)NNC(=O)OC(C)(C)C)cc1	/	i	0.31	0.54	/	/	/	/	/	/	/
SMILES	Arbovirus inh	HSV augment	KCC2 mod	ROMK primary	Measles CPE	KCC2 sec1	KCC2 bumet counter	KCC2 sec2	HEK counter1	KCC2 ouabain	HEK293 Tl flux2
O=C(NCc1ccccc1)c1cccc(NC(=O)c2ccco2)c1	-23	i	-0.071	/	4	/	/	/	/	/	/
O=C1NC(c2ccccc2)C(C(=O)c2cccs2)C(O)(C(F)(F)F)N1 (stereo unspecified)	3	i	-0.13	/	3	/	/	/	/	/	/
CCOC(=O)C1C(c2cc(OC)c(OC)c(OC)c2)NC(=S)NC1(O)C(F)(F)F (stereo unspecified)	10	i	0.89	0.52	11	/	/	/	/	/	/
COc1ccccc1NCC(=O)NNCC(=O)Nc1ccc(F)c(Cl)c1	2	i	-0.056	-0.45	/	/	/	/	/	/	/
Cc1c(Br)c(O)c(Br)c2sc(=O)oc12	/	i	0.042	/	/	/	/	/	/	/	/
CCCCN(C)CCNC(=O)c1ccc(Cn2c(=S)[nH]c3ccc(Br)cc3c2=O)cc1	-24	i	3.9	-1.2	/	/	/	/	/	/	/
Cc1ccc(C(=O)Nc2nnc(C)s2)o1	1	i	0.35	0.77	3	/	/	/	/	/	/
CN1C(c2ccc(F)cc2)=CS/C1=C(/C#N)c1nnc(N2CCOCC2)n1-c1ccccc1	10	i	-2.1	/	7	/	/	/	/	/	/
CC(C)NCC1CCc2cc(CO)c([N+](=O)[O-])cc2N1 (stereo unspecified)	/	i	0.68	/	/	/	/	/	/	/	/
COc1cc(/C=N/NC(=O)CN(Cc2ccccc2)S(=O)(=O)c2ccc3c(c2)OCCO3)ccc1O	-7	i	-4.4*	-0.00046	37	0.0084	0.007	?	0.0063	0.014*	0.01
O=C1c2ccccc2C(=O)N1CCc1csc(-c2ccc(F)cc2)n1	0	i	/	/	25	/	/	/	/	/	/
CC/C(=N\NC(=O)C(N)=O)c1ccccc1O	-24	i	-0.24	0.007	20	/	/	/	/	/	/
O=C(Nc1ccccc1CC[N+](=O)[O-])N1CCN(c2ccccc2)CC1	-5	i	/	-0.95	/	/	/	/	/	/	/

Compound activity from PubChem.
